Results: PubChem BioAssay (NCATS)
Results filed as inconclusive are left out. Activity calls are given as the source filed them. Unless noted, calls follow the shape of the dose curve; as a rule, active = well fitted curve in the direction sought with a large enough effect; inconclusive = small, poorly fitted or top-dose-only effect, or another doubt; inactive = no such curve, though single readings can be large; an effect the other way counts as inactive or inconclusive.

Legend:
[1] = molecular target: Lysosomal acid glucosylceramidase (Homo sapiens) (UniProt P04062); test: Glucocerebrosidase-p2 (AID 348; in the data active = potency below about 10 µM; also: potency is read from the fitted curve at half-maximal effect); settings: purified GBA, blue fluorogenic substrate, 40 min
Chain of Lysosomal acid glucosylceramidase (Homo sapiens) (P04062 whole entry, looked up): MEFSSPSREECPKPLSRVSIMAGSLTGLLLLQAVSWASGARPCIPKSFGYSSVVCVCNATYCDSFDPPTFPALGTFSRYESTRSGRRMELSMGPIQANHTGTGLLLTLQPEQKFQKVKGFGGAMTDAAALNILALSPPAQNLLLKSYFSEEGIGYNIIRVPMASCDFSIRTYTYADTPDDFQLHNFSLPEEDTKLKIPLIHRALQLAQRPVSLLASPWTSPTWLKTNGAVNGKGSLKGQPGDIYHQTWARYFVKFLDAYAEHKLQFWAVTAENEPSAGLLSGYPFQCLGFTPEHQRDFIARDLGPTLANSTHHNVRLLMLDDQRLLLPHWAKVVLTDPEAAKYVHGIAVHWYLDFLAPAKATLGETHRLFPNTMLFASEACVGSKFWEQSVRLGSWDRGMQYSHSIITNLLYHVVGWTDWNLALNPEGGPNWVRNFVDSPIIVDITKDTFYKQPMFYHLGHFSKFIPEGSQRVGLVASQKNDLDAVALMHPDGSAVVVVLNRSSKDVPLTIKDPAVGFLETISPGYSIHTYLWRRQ
Summary of the method: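 Normal human glucocerebrosidase (0.2 nM) with blue fluorogenic substrate (80 uM final) in citrate/phosphate pH 5.9 with 10mM sodium taurocholate, 0.01% tween-20; 40 min RT, NaOH/glycine stop; fluorescence Ex 365/Em 440; AC50 from a titration from 0.6 nM upwards.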

[2] = AP1 Signaling Pathway (AID 357; active = well fitted curve in either direction with a large enough effect, not every such curve was filed as active;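 also: ME-180 reporter cells stimulated with EGF at its EC50 level; % is scaled to controls: 0 for no effect and ±100 for the full control effect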); settings: ME-180 AP-1-bla reporter, EGF-induced, beta-lactamase ratio, 5 h; at 7.69 µM (top of the series) unless noted
Summary of the method: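 Read-out was the 460nm/530nm emission ratio (excitation 405nm) after CCF4 loading for 2.5 hours at room temperature. Cells carried an AP-1-driven beta-lactamase reporter, were stimulated with EC50 EGF plus compound for 5 hours, and AC50 values came from titrations.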

[3] = molecular target: Cytochrome P450 1A2 (Homo sapiens) (UniProt P05177); test: p450-cyp1a2 (AID 410; calls by dose curve; also: potency is read from the fitted curve at half-maximal effect); settings: recombinant CYP1A2, luciferin-ME demethylation, luminescence; series mostly up to 57 µM
Chain of Cytochrome P450 1A2 (Homo sapiens) (P05177 whole entry, looked up): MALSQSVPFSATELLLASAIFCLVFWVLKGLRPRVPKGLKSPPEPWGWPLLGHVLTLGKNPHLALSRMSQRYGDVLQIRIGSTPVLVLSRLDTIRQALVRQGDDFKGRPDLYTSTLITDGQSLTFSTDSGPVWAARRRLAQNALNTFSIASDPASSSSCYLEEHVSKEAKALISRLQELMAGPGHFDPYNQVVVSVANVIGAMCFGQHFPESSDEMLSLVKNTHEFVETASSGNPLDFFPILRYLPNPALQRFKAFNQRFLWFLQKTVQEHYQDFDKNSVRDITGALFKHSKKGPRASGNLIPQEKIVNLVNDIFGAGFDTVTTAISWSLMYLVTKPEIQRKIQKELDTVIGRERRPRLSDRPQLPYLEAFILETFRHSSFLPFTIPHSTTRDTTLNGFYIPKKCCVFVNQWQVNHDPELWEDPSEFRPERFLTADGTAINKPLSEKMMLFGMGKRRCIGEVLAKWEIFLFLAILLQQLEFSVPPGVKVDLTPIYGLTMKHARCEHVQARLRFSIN
Summary of the method: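 Read-out is luminescence from luciferin produced by CYP1A2 demethylation of Luciferin-ME (100uM, at Km). Detection reagent stopped the 60 min NADPH-dependent reaction; signals were normalized to 57 uM furafylline.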

[4] = NFAT Signaling Pathway (AID 444; active = well fitted curve in either direction with a large enough effect, not every such curve was filed as active;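 also: carbachol stimulus at about its EC50 of 1 µM final; % is scaled to controls: 0 for no effect and ±100 for the full control effect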); settings: Jurkat NFAT-bla M1, carbachol, beta-lactamase ratio, 5 h; at 7.69 µM (top of the series) unless noted
Summary of the method: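 Read-out: CCF4 FRET ratio (460 nm/530 nm) after 1 h RT dye loading, used for %activity and AC50 from titration series. Cells: Jurkat NFAT-β-lactamase/M1 line, treated with compound plus 1 uM carbachol for 5 h, 37 °C.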

[5] = Stat Signaling Pathway (AID 446; active = well fitted curve in either direction with a large enough effect, not every such curve was filed as active;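 also: ME-180 cervical cancer cells given 40 pM IL-6 alongside compound; SIE-controlled beta-lactamase reporter measured as 460/530 nm FRET emission ratio; % is scaled to controls: 0 for no effect and ±100 for the full control effect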); settings: ME-180 (cervical carcinoma) SIE beta-lactamase reporter, IL-6 stimulated, 5 h; at 7.69 µM (top of the series) unless noted
Summary of the method: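 Compound effects on IL-6-induced STAT reporter activity were measured in ME-180 cells. After overnight culture, cells were co-treated with 40 pM IL-6 for 5 hrs before beta-lactamase substrate loading at room temperature.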

[6] = molecular target: Glucocorticoid receptor (Homo sapiens) (UniProt P04150); test: GR-GFP Redistribution (AID 450;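 active = compounds whose dose series gives a full or clear partial fitted curve of increased nuclear translocation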; also: potency is read from the fitted curve at half-maximal effect); settings: U2OS GR-GFP nuclear translocation, laser cytometry, 2 h
Chain of Glucocorticoid receptor (Homo sapiens) (P04150 whole entry, looked up, the tested form may be a part): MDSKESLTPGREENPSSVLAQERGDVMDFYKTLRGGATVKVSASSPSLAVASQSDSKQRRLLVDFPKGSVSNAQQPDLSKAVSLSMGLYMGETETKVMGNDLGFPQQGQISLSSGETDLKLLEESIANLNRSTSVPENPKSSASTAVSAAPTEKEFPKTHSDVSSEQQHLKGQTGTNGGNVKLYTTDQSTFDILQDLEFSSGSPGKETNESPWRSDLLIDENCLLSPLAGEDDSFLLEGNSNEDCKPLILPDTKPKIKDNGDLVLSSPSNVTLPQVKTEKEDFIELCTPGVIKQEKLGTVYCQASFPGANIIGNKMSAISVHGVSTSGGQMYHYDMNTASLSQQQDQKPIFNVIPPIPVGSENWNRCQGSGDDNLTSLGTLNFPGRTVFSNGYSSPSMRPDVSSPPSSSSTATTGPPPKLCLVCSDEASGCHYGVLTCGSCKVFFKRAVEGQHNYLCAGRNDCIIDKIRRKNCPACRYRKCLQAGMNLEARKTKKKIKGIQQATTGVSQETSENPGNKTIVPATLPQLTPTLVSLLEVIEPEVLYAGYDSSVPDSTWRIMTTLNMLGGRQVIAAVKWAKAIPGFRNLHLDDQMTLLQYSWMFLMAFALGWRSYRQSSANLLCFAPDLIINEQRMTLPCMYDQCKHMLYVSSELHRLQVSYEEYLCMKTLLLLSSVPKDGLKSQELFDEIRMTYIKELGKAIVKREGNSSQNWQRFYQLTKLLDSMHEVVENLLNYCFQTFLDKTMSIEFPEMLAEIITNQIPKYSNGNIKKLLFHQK

[7] = molecular target: Glucocorticoid receptor (Homo sapiens) (UniProt P04150); test: GR-EFC Redistribution (AID 451; calls by dose curve; also: potency is read from the fitted curve at half-maximal effect); settings: CHO-K1 GR-EFC translocation, beta-gal luminescence, 2 h
Summary of the method: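 Translocation of GR-ED fusion to nuclear EA restores b-gal, read by luminescence after 1 h room-temperature detection. Engineered CHO-K1 biosensor cells, 1,000/well, exposed 2 h at 37 C to titrations up to 46 uM final.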

[8] = molecular target: Mitogen-activated protein kinase 10 (Mus musculus) (UniProt Q61831); test: JNK3 AlphaScreen Assay (AID 530; active = well fitted curve in either direction with a large enough effect, not every such curve was filed as active;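 also: kinase came from lysate of stimulated human HepG2 cells; signal reports phosphorylation of biotinylated GST-cJun 1-79 at Ser73 with 10 µM ATP; % is scaled to controls: 0 for no effect and ±100 for the full control effect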); settings: JNK3 lysate, c-Jun phosphorylation; series mostly up to 57.1 µM
Summary of the method: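 Kinase buffer: 20 mM Tris-HCl pH 7.6, 10 mM MgCl2, 1 mM DTT, 0.1 mM Na3VO4, 0.01% Tween-20; ATP 10 uM. Substrate biotin-GST-cJun(1-79), enzyme from activated HepG2 lysates. Detection by Ser73 phospho-antibody AlphaScreen.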

[9] = molecular target: 3',5'-cyclic-AMP phosphodiesterase 4B (Homo sapiens) (UniProt Q07343); test: qHTS Assay for Inhibitors of PDE-IV (AID 607; active = well fitted activation curve with a large enough effect in the main read-out, with a control signal flat, not every such curve was filed as active; also: % of control where 0% means no effect); settings: HEK293 ACTOne CNG channel cells, membrane potential fluorescence; series mostly up to 22.9 µM
Chain of 3',5'-cyclic-AMP phosphodiesterase 4B (Homo sapiens) (Q07343 whole entry, looked up): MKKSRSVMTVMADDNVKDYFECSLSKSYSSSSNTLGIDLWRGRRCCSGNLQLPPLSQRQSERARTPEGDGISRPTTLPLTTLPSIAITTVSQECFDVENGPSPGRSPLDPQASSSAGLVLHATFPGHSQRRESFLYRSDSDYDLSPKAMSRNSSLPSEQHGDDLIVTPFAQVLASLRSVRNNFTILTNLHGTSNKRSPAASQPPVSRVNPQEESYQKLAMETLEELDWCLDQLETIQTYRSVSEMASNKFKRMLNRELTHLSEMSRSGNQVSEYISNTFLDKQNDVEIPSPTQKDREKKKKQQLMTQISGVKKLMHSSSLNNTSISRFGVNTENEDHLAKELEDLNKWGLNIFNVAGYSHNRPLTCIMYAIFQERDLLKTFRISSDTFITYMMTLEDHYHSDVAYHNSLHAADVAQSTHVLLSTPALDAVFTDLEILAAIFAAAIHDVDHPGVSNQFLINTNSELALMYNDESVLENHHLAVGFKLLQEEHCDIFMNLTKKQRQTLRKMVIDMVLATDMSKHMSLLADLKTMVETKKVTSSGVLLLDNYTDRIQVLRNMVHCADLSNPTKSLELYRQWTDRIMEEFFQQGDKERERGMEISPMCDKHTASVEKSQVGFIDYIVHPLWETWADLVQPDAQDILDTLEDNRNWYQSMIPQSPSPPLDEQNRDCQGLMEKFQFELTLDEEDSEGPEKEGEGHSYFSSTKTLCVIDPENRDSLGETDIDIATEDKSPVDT
Summary of the method: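 ACTOne HEK293 cells carry a modified cAMP-gated CNG channel and express endogenous PDE4; plated 1000 cells/well, compounds up to 22.9 uM final. Membrane-potential dye fluorescence (ex 535/em 590) was read; parental cells received 10 uM forskolin + 100 uM RO 20-1724.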

[10] = molecular target: Cytochrome P450 3A4 (Homo sapiens) (UniProt P08684); test: qHTS Assay for Inhibitors and Substrates of Cytochrome P450 3A4 (AID 884); settings: recombinant CYP3A4, Luciferin-PPXE luminescence; series mostly up to 57.1 µM; also: potency is read from the fitted curve at half-maximal effect; nearly all actives have a fitted effect of over 50% in size
Chain of Cytochrome P450 3A4 (Homo sapiens) (P08684 whole entry, looked up): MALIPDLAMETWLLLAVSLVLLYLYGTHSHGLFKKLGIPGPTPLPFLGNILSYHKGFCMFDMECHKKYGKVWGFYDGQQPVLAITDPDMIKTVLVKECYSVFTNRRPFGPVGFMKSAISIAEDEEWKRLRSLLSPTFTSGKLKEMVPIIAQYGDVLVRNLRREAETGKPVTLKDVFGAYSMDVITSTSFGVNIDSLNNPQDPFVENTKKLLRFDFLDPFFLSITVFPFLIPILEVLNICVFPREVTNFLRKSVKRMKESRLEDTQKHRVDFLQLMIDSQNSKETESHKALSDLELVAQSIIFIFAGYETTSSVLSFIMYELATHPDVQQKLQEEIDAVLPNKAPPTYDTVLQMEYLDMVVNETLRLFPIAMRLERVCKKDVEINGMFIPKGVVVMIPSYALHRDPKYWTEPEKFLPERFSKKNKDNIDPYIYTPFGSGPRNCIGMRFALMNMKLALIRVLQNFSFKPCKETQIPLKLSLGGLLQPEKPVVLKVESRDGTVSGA
Summary of the method: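 Luminescent readout of luciferin produced by CYP3A4 (20 nM) dealkylation of Luciferin-PPXE, 25 uM (its KM). NADPH-driven reaction ran 60 min at RT after 10 min compound preincubation; data scaled to 57 uM ketoconazole as 100% inhibition.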

[11] = molecular target: Cytochrome P450 3A4 (Homo sapiens) (UniProt P08684); test: qHTS Assay for Activators of Cytochrome P450 3A4 (AID 885); settings: recombinant CYP3A4, Luciferin-PPXE luminescence, 60 min; series mostly up to 57.1 µM; also: nearly all actives have a fitted effect of over 65% in size
Summary of the method: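 CYP3A4 activity: Luciferin-PPXE O-dealkylation, 25uM substrate, 200mM KPO4, RT throughout. Read-out is luciferase luminescence; higher values reflect activation.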

[12] = molecular target: Cytochrome P450 2C19 (Homo sapiens) (UniProt P33261); test: qHTS Assay for Inhibitors and Substrates of Cytochrome P450 2C19 (AID 899); settings: recombinant CYP2C19, luciferin-H EGE luminescence; series mostly up to 57.1 µM; also: potency is read from the fitted curve at half-maximal effect; nearly all actives have a fitted effect of over 60% in size
Chain of Cytochrome P450 2C19 (Homo sapiens) (P33261 whole entry, looked up): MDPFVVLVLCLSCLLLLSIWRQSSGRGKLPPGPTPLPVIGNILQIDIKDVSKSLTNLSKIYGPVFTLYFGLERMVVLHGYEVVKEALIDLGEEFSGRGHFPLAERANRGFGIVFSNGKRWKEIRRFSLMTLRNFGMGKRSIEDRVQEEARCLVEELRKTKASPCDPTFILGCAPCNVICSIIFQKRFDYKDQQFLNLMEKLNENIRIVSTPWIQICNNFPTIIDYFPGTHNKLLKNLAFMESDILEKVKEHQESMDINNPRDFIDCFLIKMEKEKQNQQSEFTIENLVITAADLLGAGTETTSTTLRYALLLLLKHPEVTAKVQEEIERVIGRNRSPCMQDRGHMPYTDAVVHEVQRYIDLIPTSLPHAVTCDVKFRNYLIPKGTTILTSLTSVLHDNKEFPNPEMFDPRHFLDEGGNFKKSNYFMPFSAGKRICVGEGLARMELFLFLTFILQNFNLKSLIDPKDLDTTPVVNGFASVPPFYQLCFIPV
Summary of the method: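 5nM enzyme + 10uM Luciferin-H EGE (=KM), 50mM KPO4; cpd pin-transferred, 10 min 37C; NADPH regen, 60 min 37C; stopped w/ luciferin detection reagent, 20 min; luminescence. Normalized to 57uM ketoconazole (AC100).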

[13] = Confirmation and Secondary Assay for Modulators of Hemoglobin Beta Chain Splicing at IVS2 654 locus (AID 910); settings: HeLa EGFP-654 splicing reporter, GFP fluorescence, 48 h; series mostly up to 38.3 µM;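 also: HeLa cells stably carrying EGFP split by mutant beta-globin IVS2-654 intron; per-well total GFP intensity by laser scanning cytometry after 2-day treatment; % of control where 0% means no effect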
Summary of the method: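 Readout: per-well total peak green fluorescence (488 nm ex, 500–520 nm em) from objects 5–250 µm, reflecting correct splicing of an EGFP-654 reporter. Compounds were applied for 2 days at 37 °C to overnight-plated HeLa EGFP-654 cells; controls were DMSO and 500 nM IVS2-654 PNA.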

[14] = Confirmation and Secondary Assay for Modulators of Hemoglobin Beta Chain Splicing at IVS2 705 locus (AID 930); settings: HeLa EGFP-705 splicing reporter, GFP fluorescence, 48 h; series mostly up to 38.3 µM;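 also: HeLa cells stably expressing the EGFP-705 splicing reporter; GFP fluorescence per well restored by corrected splicing of the IVS2-705 intron in EGFP; % of control where 0% means no effect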
Summary of the method: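 Stable HeLa line with EGFP disrupted by mutant beta-globin intron 2 (705). Overnight attachment, then 2 days of compound at 37C, 5% CO2. Signal: peak GFP intensity summed over objects 5-250 µm.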

[15] = qHTS Assay for Lipid Storage Modulators (AID 1519; calls by dose curve); settings: Drosophila S3 cells, BODIPY lipid droplet/cell ratio, laser cytometry, cells loaded with oleic acid; for activity change, negative = inhibition: at 57.5 µM (top of the series)
Summary of the method: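 Cells seeded at 5,000 per well were treated with compounds over a concentration series and loaded with oleic acid (400 uM, as added). Lipid droplet fluorescence (488 nm excitation, 500-530 nm channel) was read by laser-scanning cytometry and normalized to 20 uM Triacsin C.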

[16] = Primary qHTS for small molecule stabilizers of the endoplasmic reticulum resident proteome: Secreted ER Calcium Modulated Protein (SERCaMP) assay (AID 1508630); settings: SH-SY5Y GLuc-SERCaMP (Gaussia luciferase released on ER calcium loss) secretion, thapsigargin, luminescence; series mostly up to 38.4 µM; also: % is scaled to controls: 0 for no effect and ±100 for the full control effect
Summary of the method: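 The SH-SY5Y reporter protocol was run at 3 concentrations up to 38.3 uM (primary) or 11 concentrations (follow-up): 16 h compound, 100 nM thapsigargin for 4 h, then extracellular luciferase luminescence.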

[17] = molecular target: Cytochrome P450 2C9 (Homo sapiens) (UniProt P11712); test: qHTS Assay for Inhibitors and Substrates of Cytochrome P450 2C9 (AID 883); settings: recombinant CYP2C9, luciferin-H luminescence, 60 min; series mostly up to 57.1 µM; also: potency is read from the fitted curve at half-maximal effect; nearly all actives have a fitted effect of over 60% in size
Chain of Cytochrome P450 2C9 (Homo sapiens) (P11712 whole entry, looked up): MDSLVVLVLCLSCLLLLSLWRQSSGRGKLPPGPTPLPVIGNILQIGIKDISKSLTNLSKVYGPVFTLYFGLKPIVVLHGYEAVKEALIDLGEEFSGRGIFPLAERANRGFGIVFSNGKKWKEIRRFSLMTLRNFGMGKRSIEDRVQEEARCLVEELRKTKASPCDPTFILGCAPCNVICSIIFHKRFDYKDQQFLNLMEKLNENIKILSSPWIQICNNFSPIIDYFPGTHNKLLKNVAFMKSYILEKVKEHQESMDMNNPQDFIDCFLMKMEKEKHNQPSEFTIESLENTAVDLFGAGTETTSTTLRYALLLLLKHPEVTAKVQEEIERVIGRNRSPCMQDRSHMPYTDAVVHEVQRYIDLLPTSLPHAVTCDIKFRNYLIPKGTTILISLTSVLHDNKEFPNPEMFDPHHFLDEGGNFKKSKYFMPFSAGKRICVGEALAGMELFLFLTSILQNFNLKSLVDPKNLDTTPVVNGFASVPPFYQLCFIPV
Summary of the method: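 Inhibition of CYP2C9 is scored as loss of luminescence, with 57uM sulphaphenazole defining 100% inhibition. Substrate Luciferin-H is used at 100uM, equal to its KM; enzyme at 10nM in 25mM KPO4, 60 min at 37C with NADPH regeneration.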

[18] = measured here: cell count channel max response
[19] = measured here: lipid channel max response

Row | Compound | Potency [1] | activity change, negative = inhibition [2] | Potency [3] | activity change, negative = inhibition [4] | activity, negative = inhibition [5] | Potency [6] | Potency [7] | outcome [8] | Potency [9] | Potency [10] | Potency [11] | Potency [12] | outcome [13] | outcome [14] | activity change, negative = inhibition [15] | max response [15, 18] [%] | max response [15, 19] [%] | Potency [16] | Potency [17]
1 | Cc1cccc(CNc2ccnc(-c3cccnc3)n2)c1 | > 11.4 µM (inactive) | -18.1% (inactive) | 0.126 µM (active) | 10.6% (inactive) | 1.1% (inactive) | > 46 µM (inactive) | > 46 µM (inactive) | inactive | inactive | 0.501 µM (active) | inactive | 2.51 µM (active) | inactive | inactive | 8.22% (inactive) | -7.71 | -5.64 | inactive | –
2 | COc1ccccc1CNc1ncncc1-c1ccoc1 | > 11.4 µM (inactive) | -6.36% (inactive) | 1.26 µM (active) | -22.1% (inactive) | -4.03% (inactive) | > 46 µM (inactive) | > 46 µM (inactive) | inactive | – | – | inactive | – | inactive | inactive | 9.08% (inactive) | -3.49 | 5.8 | inactive | –
3 | COc1ccccc1CCn1c(=O)c(-c2cc(F)cc(F)c2)nc2cncnc21 | > 11.4 µM (inactive) | -3.28% (inactive) | 1.58 µM (active) | -7.47% (inactive) | 13% (inactive) | > 9.22 µM (inactive) | > 46 µM (inactive) | inactive | – | 0.398 µM (active) | inactive | 1.58 µM (active) | – | – | 6.22% (inactive) | -2.09 | 2.22 | inactive | 1.58 µM (active)
